Results on five molecules are retold here after PubChem BioAssay (NCATS).

The nature of assay [1]: AP1 Signaling Pathway (AID 357; active means well fitted curve in either direction with a large enough effect, not every such curve was filed as active;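 further: ME-180 reporter cells stimulated with EGF at its EC50 level; on the % scale 0 is the no-effect control and ±100 the full control effect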). The gist of the method: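 Modulation of EGF-driven AP-1 transcription was assessed with a beta-lactamase reporter in ME-180 cells. Compound and EC50 EGF were co-incubated 5 hours at 37 °C before 2.5-hour CCF4 loading at room temperature and dual-emission reading.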
In assay [2] the target is Cytochrome P450 1A2 (Homo sapiens) (UniProt P05177). Description: p450-cyp1a2 (AID 410; calls by dose curve; further: potency means the concentration at half of the fitted maximal effect). Put shortly:
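Human CYP1A2 (20nM) demethylated Luciferin-ME at its Km (100uM) in 100mM KPO4. After 10 min compound preincubation, NADPH regeneration ran the reaction 60 min at room temperature. Luciferin was read by luminescence, normalized to 57 uM furafylline.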

Assay [3] in a line: NFAT Signaling Pathway (AID 444; active means well fitted curve in either direction with a large enough effect, not every such curve was filed as active;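 further: carbachol stimulus at about its EC50 of 1 µM final; on the % scale 0 is the no-effect control and ±100 the full control effect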). As to conditions: Jurkat NFAT-bla M1, carbachol, beta-lactamase ratio, 5 h; at 17.2 µM (top of the series) unless noted. Put shortly: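 Jurkat cells with NFAT-driven β-lactamase reporter and co-expressed M1 receptor, stimulated with carbachol (final 1 uM, ~EC50), compound titration, 5 h at 37 °C. CCF4 loaded 1 h at RT; 460/530 nm ratio gave %activity and AC50.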

Assay [4] can be described thus: Stat Signaling Pathway (AID 446; active means well fitted curve in either direction with a large enough effect, not every such curve was filed as active;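 further: ME-180 cervical cancer cells given 40 pM IL-6 alongside compound; SIE-controlled beta-lactamase reporter measured as 460/530 nm FRET emission ratio; on the % scale 0 is the no-effect control and ±100 the full control effect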). The gist of the method: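 Reporter line: ME-180 cervical carcinoma, SIE-beta-lactamase. Treatment: compound with 40 pM IL-6, 5 hrs, 37 C, in low-serum OPTI-MEM with 10 mM HEPES pH 7.3. Detection: 460/530 nm fluorescence.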
For assay [5], the target named is Mitogen-activated protein kinase 10 (Mus musculus) (UniProt Q61831). The experiment in a line: JNK3 AlphaScreen Assay (AID 530; active means well fitted curve in either direction with a large enough effect, not every such curve was filed as active;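 further: kinase came from lysate of stimulated human HepG2 cells; signal reports phosphorylation of biotinylated GST-cJun 1-79 at Ser73 with 10 µM ATP; on the % scale 0 is the no-effect control and ±100 the full control effect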). Put shortly: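 qHTS format: compounds tested as titrations against IL-1beta/TNF-alpha-activated HepG2 lysate JNK3 with biotin-GST-cJun substrate and 10 uM ATP at room temperature. Loss of anti-phospho-cJun AlphaScreen signal indicates inhibition.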
A general note: Alpha assays give light when donor and acceptor beads are brought close together.

Assay [6] deals with 3',5'-cyclic-AMP phosphodiesterase 4B (Homo sapiens) (UniProt Q07343). Description: qHTS Assay for Inhibitors of PDE-IV (AID 607; active means well fitted activation curve with a large enough effect in the main read-out, with a control signal flat, not every such curve was filed as active; further: % of control where 0% means no effect). Put shortly: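 Cell-based read-out of cAMP via a modified cyclic nucleotide-gated channel and membrane potential dye (535/590 nm) in HEK293 cells expressing PDE4 endogenously. Compounds tested up to 22.9 uM final; 100 uM RO 20-1724 reference.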
3',5'-cyclic-AMP phosphodiesterase 4B (Homo sapiens), sequence (Q07343 whole entry, looked up): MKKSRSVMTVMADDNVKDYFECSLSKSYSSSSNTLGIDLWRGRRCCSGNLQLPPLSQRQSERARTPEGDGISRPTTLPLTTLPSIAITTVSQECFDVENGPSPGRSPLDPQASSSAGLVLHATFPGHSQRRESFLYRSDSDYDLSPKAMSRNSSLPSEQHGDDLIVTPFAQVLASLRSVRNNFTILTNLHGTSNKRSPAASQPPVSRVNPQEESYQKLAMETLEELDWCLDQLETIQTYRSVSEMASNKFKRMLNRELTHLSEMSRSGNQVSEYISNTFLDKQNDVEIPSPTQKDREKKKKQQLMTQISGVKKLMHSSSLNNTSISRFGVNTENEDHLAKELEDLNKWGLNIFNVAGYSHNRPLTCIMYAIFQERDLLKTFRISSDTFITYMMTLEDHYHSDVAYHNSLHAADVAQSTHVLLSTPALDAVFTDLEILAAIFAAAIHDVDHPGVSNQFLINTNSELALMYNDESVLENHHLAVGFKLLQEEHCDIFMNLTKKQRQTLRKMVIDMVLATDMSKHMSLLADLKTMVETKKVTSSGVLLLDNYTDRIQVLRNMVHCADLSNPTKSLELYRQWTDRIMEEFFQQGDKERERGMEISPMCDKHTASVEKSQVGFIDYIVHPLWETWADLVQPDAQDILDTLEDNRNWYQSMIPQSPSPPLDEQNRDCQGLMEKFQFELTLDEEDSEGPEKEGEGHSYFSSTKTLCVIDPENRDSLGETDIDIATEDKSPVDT
In general terms: qHTS replaces the single test concentration by a dilution series.

A short description of assay [7]: qHTS Assay for Lipid Storage Modulators (AID 1519; calls by dose curve). To be noted: Drosophila S3 cells, BODIPY lipid droplet/cell ratio, laser cytometry, cells loaded with oleic acid; for activity change, negative = inhibition: at 25.7 µM (top of the series). Put shortly: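 Cells seeded at 5,000 per well were treated with compounds over a concentration series and loaded with oleic acid (400 uM, as added). Lipid droplet fluorescence (488 nm excitation, 500-530 nm channel) was read by laser-scanning cytometry and normalized to 20 uM Triacsin C.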

In assay [8] the target is ATP-dependent 6-phosphofructokinase (Trypanosoma brucei brucei) (UniProt O15648). The experiment in a line: qHTS Assay to Find Inhibitors of T. brucei phosphofructokinase: hit validation (AID 492961). Further: on the % scale 0 is the no-effect control and ±100 the full control effect. The gist of the method:
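Luminescence from ADP-Glo reports ADP generated as T. brucei PFK (1.25 nM) phosphorylates 0.5 mM fructose-6-phosphate using 0.1 mM ATP. Reactions ran 45 min at room temperature, pH 8.0.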

Assay [9] concerns the target Ubiquitin carboxyl-terminal hydrolase 1 (Homo sapiens) (UniProt O94782). Description: Inhibitors of USP1/UAF1: Pilot qHTS (AID 504865).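 Further: rhodamine fluorescence freed from ubiquitin-rhodamine substrate followed over time; top concentration of the series differs between compounds; on the % scale 0 is the no-effect control and ±100 the full control effect; nearly all actives have a fitted effect of over 35% in size.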 Put shortly: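 USP1/UAF1 complex (1nM) preincubated with compound 15 min at room temperature, then Ub-Rho substrate (150nM final) added. Fluorescence read kinetically at 480/540 nm, 6 reads every 60 seconds. Buffer: 50mM HEPES pH 7.8, 0.5mM EDTA, 0.1 mg/ml BSA, 1mM TCEP, 0.01% Tween-20.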

The target of assay [10] is Luciferin 4-monooxygenase (Photinus pyralis) (UniProt P08659). Description: Biochemical firefly luciferase enzyme assay for NPC (AID 624030). Further: nearly all actives have a fitted effect of over 70% in size. Further: potency means the concentration at half of the fitted maximal effect.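 On activity change, negative = inhibition: purified P. pyralis luciferase at 10 nM with luciferin and ATP substrate; 0% = DMSO and -100% = full luciferase inhibition by PTC124 control.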 The gist of the method:
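Purified P. pyralis luciferase at 10 nM in 50 mM Tris Acetate (final), luminescence read within 5 minutes of enzyme addition to compounds. Activity normalised to PTC124 versus DMSO; concentration-response curves classed by r2, magnitude and activity.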

Assay [11] in a line: qHTS profiling for inhibitors of Plasmodium falciparum proliferation (AID 504749).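 Further: 0% = DMSO vehicle and full inhibition = artemisinin control; nearly all actives have a fitted effect of over 60% in size.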 As to conditions: P. falciparum in erythrocytes, SYBR Green DNA, 72 h, at 12.8 µM (top of the series). Put shortly: (§1)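 Readout was DNA-dye fluorescence from lysed cultures, ex 485/em 535 nm. Parasitized red cells had grown 72 h with compound; data scaled between 0.29 uM artemisinin and DMSO wells and corrected using vehicle-only plates.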

A further assay deals with 3D7. Described as above. As to conditions: P. falciparum in erythrocytes, SYBR Green DNA, 72 h; series mostly up to 12.8 µM. The gist of the method:
as §1

In a further assay the test system is C2A. Described as above. To be noted: P. falciparum in erythrocytes, SYBR Green DNA, 72 h; series mostly up to 12.8 µM. The gist of the method:
as §1

Another assay concerns CP217. The description is as above. As to conditions: P. falciparum in erythrocytes, SYBR Green DNA, 72 h; series mostly up to 12.8 µM. The gist of the method: as §1
A further assay has as its system CP250. Described as above. As to conditions: P. falciparum in erythrocytes, SYBR Green DNA, 72 h; series mostly up to 12.8 µM. Put shortly:
as §1

The next assay has as its system FAB9. The assay is described as above. To be noted: P. falciparum in erythrocytes, SYBR Green DNA, 72 h; series mostly up to 12.8 µM. The gist of the method:
as §1

A further assay has as its system JCK. The description is as above. To be noted: P. falciparum in erythrocytes, SYBR Green DNA, 72 h; series mostly up to 12.8 µM. The gist of the method: as §1
The test system of another assay is PC49. Described as above. To be noted: P. falciparum in erythrocytes, SYBR Green DNA, 72 h; series mostly up to 12.8 µM. Put shortly:
as §1

Setting [12] is: measured here: cell count channel max response.
The mark [13] stands for this setting: measured here: lipid channel max response.

The structures appear in SMILES notation. Inconclusive results are not listed. Activity calls are given as the source filed them. Unless noted, the call rests on the fitted dose curve; in most records, active means well fitted curve in the direction sought with a large enough effect; inconclusive means small, poorly fitted or top-dose-only effect, or another doubt; inactive means no such curve, though single readings can be large; an effect the other way counts as inactive or inconclusive.

Ubiquitin carboxyl-terminal hydrolase 1 (Homo sapiens), sequence (O94782 whole entry, looked up): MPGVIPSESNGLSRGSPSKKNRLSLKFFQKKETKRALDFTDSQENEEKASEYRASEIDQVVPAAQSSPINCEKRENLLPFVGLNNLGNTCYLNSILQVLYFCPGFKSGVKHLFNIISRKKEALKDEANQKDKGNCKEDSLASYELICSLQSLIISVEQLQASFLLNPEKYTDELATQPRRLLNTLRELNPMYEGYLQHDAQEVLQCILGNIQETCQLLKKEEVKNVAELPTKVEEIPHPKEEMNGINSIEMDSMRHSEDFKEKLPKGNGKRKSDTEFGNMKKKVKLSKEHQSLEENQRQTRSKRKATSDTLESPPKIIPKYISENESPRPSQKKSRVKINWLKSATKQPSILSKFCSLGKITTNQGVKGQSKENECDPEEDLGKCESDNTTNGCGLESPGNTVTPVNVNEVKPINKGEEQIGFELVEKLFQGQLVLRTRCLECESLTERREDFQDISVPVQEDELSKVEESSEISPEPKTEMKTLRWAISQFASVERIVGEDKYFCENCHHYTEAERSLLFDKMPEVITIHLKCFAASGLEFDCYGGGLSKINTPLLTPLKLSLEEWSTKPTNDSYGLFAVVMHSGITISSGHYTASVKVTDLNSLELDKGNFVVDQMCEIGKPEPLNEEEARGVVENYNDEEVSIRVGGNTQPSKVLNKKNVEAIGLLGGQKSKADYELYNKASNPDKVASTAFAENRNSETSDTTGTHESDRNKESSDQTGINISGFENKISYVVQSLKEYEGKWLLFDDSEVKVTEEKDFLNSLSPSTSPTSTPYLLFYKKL
ATP-dependent 6-phosphofructokinase (Trypanosoma brucei brucei), sequence (O15648 whole entry, looked up): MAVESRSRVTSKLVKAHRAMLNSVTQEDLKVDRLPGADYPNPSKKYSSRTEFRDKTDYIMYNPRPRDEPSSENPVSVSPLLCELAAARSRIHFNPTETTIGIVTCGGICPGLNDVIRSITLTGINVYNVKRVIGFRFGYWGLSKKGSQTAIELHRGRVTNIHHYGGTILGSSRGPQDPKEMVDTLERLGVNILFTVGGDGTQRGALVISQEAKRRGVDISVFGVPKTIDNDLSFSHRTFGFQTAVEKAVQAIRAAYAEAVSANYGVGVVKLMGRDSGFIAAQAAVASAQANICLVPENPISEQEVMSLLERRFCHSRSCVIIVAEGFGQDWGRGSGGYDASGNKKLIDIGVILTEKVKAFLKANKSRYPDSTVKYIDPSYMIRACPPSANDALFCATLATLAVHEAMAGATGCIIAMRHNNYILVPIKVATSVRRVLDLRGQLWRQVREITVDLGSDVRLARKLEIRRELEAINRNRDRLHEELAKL
Luciferin 4-monooxygenase (Photinus pyralis), sequence (P08659 whole entry, looked up): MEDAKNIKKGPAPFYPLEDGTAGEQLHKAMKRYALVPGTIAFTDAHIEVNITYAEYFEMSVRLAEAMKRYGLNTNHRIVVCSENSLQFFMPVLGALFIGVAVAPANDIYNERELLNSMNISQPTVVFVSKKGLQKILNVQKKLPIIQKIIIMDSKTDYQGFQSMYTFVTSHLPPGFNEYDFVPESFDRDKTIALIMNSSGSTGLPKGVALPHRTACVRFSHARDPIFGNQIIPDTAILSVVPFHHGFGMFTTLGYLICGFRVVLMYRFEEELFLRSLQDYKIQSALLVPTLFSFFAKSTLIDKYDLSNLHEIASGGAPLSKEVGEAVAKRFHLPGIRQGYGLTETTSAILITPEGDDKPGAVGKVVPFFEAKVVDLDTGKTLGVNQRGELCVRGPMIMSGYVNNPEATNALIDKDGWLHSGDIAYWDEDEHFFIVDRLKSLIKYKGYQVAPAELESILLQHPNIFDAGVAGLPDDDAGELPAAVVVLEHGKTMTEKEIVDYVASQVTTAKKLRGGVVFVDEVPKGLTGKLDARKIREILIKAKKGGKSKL
Cytochrome P450 1A2 (Homo sapiens), sequence (P05177 whole entry, looked up): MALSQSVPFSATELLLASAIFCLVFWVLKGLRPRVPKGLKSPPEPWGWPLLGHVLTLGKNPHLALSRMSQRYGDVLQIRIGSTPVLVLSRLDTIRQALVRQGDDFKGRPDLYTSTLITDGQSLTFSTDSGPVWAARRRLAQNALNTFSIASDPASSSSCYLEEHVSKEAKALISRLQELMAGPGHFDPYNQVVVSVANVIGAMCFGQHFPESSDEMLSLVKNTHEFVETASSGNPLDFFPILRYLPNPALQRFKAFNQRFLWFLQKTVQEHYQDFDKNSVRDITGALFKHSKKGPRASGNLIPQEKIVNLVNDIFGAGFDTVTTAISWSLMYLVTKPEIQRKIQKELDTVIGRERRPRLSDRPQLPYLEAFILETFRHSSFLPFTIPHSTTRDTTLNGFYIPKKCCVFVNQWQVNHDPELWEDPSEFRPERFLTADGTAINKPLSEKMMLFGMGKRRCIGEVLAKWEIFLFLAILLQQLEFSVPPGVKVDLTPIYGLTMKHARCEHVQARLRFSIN

On to `C[C@@H](C(=O)O)c1ccc(C(=O)c2ccccc2)s1`, for which the outcome in assay [1], in assay [4], in [6] and in assay [8] was inactive. For the same molecule, the Potency in assay [2] was 251 nM (active); in assay [10], 4890 nM (active). The activity change, negative = inhibition in [3] was 4.12% (inactive); in assay [7], -0.119% (inactive). Also, the Potency entry (in assay [5]; in [9]; in the assay with 3D7; in the assay with C2A; in the assay with CP217; in the assay on CP250) was “inactive” in each case. The Potency result with FAB9, in the assay with JCK and with PC49 was “inactive” in each case. The max response in assay [7] (setting [12]) was 1.62%; in assay [7] (setting [13]) it was 2.32%. Besides, the activity, negative = inhibition was 5.2% (inactive) in [11] (parasite line A) and 16.9% (inactive) in assay [11] (parasite line B).
In the case of `COc1c(O[C@H]2O[C@@H](CO)[C@@H](O)[C@@H](O)[C@@H]2O)cc2c(c1OC)-c1ccc(SC)c(=O)cc1[C@H](NC(C)=O)CC2`, the molecule was called inactive in assay [1], in [4], in assay [6] and in assay [8]. Also, the Potency entry (in [2]; in assay [5]; in assay [9]; in [10]; in the assay with 3D7; in the assay with C2A) was “inactive” throughout. For the same molecule, the Potency result in the assay on CP217, in the assay on CP250, in the assay with FAB9, with JCK and with PC49 was “inactive” throughout. Besides, the activity change, negative = inhibition was 5.96% (inactive) in assay [3] and -1.68% (inactive) in assay [7]. The max response is 3.12% in [7] (setting [12]) and 2.91% in assay [7] (setting [13]). The activity, negative = inhibition in [11] (parasite line A) is 5.35% (inactive); in assay [11] (parasite line B), 4.25% (inactive).
With `CC(=O)OCC(=O)[C@@]1(O)[C@H](C)C[C@@H]2[C@H]3CCC4=CC(=O)C=C[C@]4(C)[C@]3(F)[C@@H](O)C[C@@]21C`, the result in assay [1], in assay [4], in [6] and in assay [8] was inactive. The Potency result (in assay [2]; in assay [5]; in [9]; in assay [10]; with 3D7; in the assay with C2A) was “inactive” throughout. The Potency entry with CP217, in the assay on CP250, in the assay on FAB9, with JCK and in the assay on PC49 was “inactive” in each case. The activity change, negative = inhibition was -0.305% (inactive) in [3] and -3.21% (inactive) in assay [7]. In addition, the max response was -15.2% in [7] (setting [12]) and -18.5% in assay [7] (setting [13]). Besides, the activity, negative = inhibition is 0.4% (inactive) in assay [11] (parasite line A) and -1.7% (inactive) in assay [11] (parasite line B).
Consider `CCC(=O)OCC(=O)[C@@]1(OC(=O)CC)[C@H](C)C[C@@H]2[C@H]3CCC4=CC(=O)C=C[C@]4(C)[C@]3(Cl)[C@@H](O)C[C@@]21C`, for which the result in [1], in [4] and in assay [6] was inactive. The Potency result in assay [2] and in [5] was “inactive” in each case. For the same molecule, the activity change, negative = inhibition in assay [3] is -10.9% (inactive); in assay [7], -9.54% (inactive). In addition, the max response was -5.37% in assay [7] (setting [12]) and -14.6% in assay [7] (setting [13]).
With `CC(=O)CC(=O)[C@@]1(O)CC[C@@H]2[C@@H]3C=C(C)C4=CC(=O)CC[C@@H]4[C@H]3CC[C@]21C`, the molecule was classed as inactive in assay [1], in assay [4] and in assay [6]. Also, the Potency result in assay [2] and in assay [5] was “inactive” in each case. Further, the activity change, negative = inhibition in assay [3] was -13.4% (inactive); in [7] it was -4.61% (inactive). The values for the max response in assay [7] (setting [12]) and in assay [7] (setting [13]) were -16.2% and -21%, respectively.
